What was measured:
Assay in all cases: log2 ratio of Biotin-Ahx-Ub-VS probe labelling (fragment/DMSO); higher = less target engagement (more negative = stronger competition), active = hit call of the paper (q ≤ 0.05, log2 ratio ≤ -1)
Settings in all cases: compound concentration: 200 uM; treatment time: 3 h
OTUD6B = biological target: T1, OTUD6B (UniProt Q8N6M0)
T1 sequence (whole entry): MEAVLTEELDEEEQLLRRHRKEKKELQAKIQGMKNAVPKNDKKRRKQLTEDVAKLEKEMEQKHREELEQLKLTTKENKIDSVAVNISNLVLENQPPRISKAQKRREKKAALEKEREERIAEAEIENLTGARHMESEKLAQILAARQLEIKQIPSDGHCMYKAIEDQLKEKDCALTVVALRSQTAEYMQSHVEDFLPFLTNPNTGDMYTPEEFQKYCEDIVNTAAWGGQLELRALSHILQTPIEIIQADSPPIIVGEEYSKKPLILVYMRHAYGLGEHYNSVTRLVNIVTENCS
Summary of the method: (§1)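 Fragment (200 µM) or vehicle was incubated for 3 h with triplicate HEK293T lysate samples of 495 µg, which were then treated with Biotin-Ahx-Ub-VS at 0.5 µM final for 1 h. Labelled DUBs were enriched on NeutrAvidin, digested with LysC and trypsin, and analysed by diaPASEF LC-MS/MS. Values are average log2 fragment/vehicle ratios from an unpaired t-test on global-median-normalised Spectronaut label-free quantities, using proteins with ≥2 unique peptides.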

OTUD7B = biological target: T2, OTUD7B (UniProt Q6GQQ9)
T2 sequence (whole entry): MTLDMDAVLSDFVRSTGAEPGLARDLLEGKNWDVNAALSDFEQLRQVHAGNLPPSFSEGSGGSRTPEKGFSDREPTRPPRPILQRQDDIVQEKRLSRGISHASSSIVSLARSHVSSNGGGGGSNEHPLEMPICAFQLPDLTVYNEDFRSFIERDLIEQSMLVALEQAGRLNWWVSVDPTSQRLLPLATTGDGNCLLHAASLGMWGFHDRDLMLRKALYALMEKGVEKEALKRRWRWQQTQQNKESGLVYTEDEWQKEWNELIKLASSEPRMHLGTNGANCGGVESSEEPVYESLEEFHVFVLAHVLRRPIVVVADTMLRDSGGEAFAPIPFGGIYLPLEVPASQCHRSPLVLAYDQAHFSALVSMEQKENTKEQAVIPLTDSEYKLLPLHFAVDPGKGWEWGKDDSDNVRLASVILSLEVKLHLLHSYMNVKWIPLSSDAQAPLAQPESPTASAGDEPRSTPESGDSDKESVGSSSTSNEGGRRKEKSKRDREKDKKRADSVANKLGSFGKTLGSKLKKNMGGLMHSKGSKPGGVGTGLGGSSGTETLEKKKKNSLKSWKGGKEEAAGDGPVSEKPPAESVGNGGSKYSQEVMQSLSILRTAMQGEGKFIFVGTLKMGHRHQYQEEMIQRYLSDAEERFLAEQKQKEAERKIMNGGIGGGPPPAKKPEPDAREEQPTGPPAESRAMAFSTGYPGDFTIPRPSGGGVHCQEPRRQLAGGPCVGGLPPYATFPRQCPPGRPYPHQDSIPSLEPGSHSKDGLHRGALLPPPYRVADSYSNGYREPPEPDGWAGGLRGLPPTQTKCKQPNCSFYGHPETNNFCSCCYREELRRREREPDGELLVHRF
Summary of the method: as §1

PRPF8 = PRPF8 (UniProt Q6P2Q9)
Summary of the method: as §1

PSMD7 = biological target: T3, PSMD7 (UniProt P51665)
T3 sequence (whole entry): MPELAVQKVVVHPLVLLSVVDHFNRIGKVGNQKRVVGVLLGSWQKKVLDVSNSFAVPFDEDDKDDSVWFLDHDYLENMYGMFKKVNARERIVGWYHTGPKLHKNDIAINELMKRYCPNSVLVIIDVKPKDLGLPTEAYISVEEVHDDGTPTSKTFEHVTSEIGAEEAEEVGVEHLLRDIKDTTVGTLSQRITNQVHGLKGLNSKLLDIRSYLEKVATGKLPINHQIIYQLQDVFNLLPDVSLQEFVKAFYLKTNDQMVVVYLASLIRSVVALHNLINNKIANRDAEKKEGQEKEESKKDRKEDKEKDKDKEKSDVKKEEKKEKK
Summary of the method: as §1

UCHL1 = UCHL1 (UniProt P09936)
UCHL1, sequence (P09936 whole entry, looked up): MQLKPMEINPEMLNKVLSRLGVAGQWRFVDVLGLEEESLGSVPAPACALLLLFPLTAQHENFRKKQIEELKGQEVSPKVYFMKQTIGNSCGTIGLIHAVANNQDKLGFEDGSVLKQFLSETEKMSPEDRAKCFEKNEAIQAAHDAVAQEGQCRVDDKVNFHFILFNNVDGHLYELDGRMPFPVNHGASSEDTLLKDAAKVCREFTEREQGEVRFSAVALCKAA
Summary of the method: as §1

UCHL3 = biological target: T4, UCHL3 (UniProt P15374)
T4 sequence (whole entry): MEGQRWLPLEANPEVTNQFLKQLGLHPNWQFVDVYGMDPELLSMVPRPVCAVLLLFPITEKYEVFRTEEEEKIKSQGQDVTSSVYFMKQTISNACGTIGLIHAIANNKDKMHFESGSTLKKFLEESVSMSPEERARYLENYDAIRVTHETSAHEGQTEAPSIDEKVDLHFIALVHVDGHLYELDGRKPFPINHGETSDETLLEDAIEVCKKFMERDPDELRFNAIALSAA
Summary of the method: as §1

UCHL5 = biological target: T5, UCHL5 (UniProt Q9Y5K5)
T5 sequence (whole entry): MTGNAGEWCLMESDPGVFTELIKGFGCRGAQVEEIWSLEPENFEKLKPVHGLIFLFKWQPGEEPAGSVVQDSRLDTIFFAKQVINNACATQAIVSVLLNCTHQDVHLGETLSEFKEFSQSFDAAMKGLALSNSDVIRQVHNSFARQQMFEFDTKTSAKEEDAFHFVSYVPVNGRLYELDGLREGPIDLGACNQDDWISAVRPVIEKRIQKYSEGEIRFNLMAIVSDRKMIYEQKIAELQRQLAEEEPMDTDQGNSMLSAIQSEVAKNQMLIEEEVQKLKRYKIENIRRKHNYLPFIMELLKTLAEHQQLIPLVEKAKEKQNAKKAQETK
Summary of the method: as §1

USP10 = USP10 (UniProt Q14694)
USP10, sequence (Q14694 whole entry): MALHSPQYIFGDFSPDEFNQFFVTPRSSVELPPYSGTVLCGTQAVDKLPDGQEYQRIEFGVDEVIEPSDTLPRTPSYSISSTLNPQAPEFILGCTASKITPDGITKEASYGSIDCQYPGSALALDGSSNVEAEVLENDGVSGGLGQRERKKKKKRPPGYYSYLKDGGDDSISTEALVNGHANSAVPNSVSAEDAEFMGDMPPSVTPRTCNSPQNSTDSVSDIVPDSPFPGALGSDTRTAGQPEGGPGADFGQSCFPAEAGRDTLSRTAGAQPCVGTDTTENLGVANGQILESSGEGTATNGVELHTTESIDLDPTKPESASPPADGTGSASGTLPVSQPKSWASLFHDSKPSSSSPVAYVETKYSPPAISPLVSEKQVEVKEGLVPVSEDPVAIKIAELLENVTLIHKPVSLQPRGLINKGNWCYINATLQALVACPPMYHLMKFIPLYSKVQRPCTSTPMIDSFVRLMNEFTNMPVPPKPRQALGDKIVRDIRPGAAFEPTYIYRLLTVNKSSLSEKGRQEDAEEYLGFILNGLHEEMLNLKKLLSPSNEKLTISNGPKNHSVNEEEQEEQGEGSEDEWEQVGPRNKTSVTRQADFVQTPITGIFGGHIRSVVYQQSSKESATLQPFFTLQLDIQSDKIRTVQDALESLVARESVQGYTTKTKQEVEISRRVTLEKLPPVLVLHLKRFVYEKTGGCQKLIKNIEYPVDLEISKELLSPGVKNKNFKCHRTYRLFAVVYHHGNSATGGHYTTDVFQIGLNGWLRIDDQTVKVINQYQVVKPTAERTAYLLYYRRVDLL
Summary of the method: as §1

USP15 = biological target: T6, USP15 (UniProt Q9Y4E8)
T6 sequence (whole entry): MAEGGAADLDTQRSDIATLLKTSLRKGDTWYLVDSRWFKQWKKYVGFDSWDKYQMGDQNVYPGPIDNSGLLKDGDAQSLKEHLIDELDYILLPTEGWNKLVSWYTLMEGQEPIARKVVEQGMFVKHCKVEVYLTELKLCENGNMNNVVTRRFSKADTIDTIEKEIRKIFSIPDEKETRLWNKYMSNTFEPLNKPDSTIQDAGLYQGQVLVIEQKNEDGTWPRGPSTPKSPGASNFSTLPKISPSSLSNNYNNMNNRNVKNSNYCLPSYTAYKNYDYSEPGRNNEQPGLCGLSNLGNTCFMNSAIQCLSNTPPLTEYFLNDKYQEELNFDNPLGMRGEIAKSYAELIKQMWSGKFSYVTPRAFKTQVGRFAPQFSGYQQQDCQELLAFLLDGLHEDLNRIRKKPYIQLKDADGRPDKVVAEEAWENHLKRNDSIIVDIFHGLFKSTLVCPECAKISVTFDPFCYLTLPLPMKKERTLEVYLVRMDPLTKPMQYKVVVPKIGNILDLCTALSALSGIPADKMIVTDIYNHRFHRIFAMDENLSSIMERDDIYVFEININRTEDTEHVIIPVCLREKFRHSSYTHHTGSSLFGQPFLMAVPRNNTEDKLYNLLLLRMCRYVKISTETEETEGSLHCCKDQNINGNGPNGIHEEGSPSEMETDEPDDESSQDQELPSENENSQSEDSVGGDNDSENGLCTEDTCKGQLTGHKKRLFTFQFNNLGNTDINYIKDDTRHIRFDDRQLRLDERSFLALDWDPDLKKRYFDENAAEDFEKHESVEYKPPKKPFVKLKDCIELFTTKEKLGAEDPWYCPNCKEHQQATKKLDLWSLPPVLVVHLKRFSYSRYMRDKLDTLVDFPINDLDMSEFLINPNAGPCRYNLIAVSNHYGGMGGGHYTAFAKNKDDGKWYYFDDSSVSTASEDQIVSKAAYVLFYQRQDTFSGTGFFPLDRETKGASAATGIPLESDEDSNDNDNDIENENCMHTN
Summary of the method: as §1

USP16 = USP16 (UniProt Q9Y5T5)
USP16, sequence (Q9Y5T5 whole entry, looked up): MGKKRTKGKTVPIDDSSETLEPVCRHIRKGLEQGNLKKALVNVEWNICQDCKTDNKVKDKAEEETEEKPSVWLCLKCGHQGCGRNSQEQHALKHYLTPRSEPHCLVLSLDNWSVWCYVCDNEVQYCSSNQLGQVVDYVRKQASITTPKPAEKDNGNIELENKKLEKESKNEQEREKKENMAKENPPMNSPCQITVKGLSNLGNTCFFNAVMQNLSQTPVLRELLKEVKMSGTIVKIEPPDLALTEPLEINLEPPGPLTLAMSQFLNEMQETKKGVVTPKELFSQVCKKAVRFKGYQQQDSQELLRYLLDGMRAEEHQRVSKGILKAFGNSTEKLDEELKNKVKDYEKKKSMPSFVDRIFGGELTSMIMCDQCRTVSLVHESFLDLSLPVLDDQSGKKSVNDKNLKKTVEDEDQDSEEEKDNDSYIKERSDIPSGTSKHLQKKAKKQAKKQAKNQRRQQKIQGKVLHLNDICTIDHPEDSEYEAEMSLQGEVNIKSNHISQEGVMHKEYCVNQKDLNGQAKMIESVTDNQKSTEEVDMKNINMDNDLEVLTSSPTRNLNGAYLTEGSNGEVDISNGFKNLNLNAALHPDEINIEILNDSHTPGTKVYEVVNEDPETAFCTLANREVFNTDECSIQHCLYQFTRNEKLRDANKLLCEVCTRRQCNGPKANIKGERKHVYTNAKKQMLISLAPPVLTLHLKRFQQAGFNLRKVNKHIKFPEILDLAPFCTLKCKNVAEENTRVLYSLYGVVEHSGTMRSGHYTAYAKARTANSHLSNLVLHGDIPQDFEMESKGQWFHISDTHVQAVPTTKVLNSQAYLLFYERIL
Summary of the method: as §1

Measured: log2 ratio of Biotin-Ahx-Ub-VS probe labelling

Cl.O=C(CCl)N1CCc2ncncc2C1
inactive: OTUD6B -0.0834 | OTUD7B -0.487 | PRPF8 0.0782 | PSMD7 -0.0569 | UCHL1 -0.583 | UCHL3 0.176 | UCHL5 -0.176 | USP10 -0.322 | USP15 -0.514 | USP16 -0.106
